High-throughput results from PubChem.
This excerpt belongs to a sample that is enriched for hits.
miR-122 inh: activators of miR-122 sensor in Huh7 cells | Huh7 psiCHECK-miR122 Renilla luciferase sensor, 48 h | activation, % at 12.5 µM | 340,000 compounds, 0.14% hits | AID 623901;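 active = mean activation of 30% or more, with every replicate also reaching 30%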;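 also: higher luciferase signal means stronger suppression of miR-122 activity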
A number is an active result; i = inactive.

SMILES	miR-122 inh
C[C@H]1CN([C@@H](C)CO)C(=O)c2cc(C#CC3(O)CCCC3)cnc2O[C@@H]1CN(C)Cc1cncnc1	i
COCC(=O)NC[C@H]1[C@H](c2ccccc2)[C@@H](CO)N1C(=O)c1ccccc1	i
C[C@H]1CN([C@@H](C)CO)S(=O)(=O)c2ccc(C#Cc3ccncc3)cc2O[C@@H]1CN(C)C(=O)c1ccncc1	i
C[C@H]1CN([C@@H](C)CO)C(=O)c2cc(C#CC3(O)CCCC3)cnc2O[C@H]1CN(C)S(=O)(=O)c1ccc(F)cc1	i
COC(=O)C[C@H]1CC[C@H]2[C@H](COc3ccc(NC(=O)Nc4ccccc4C)cc3C(=O)N2C)O1	i
C[C@@H]1CN([C@H](C)CO)C(=O)Cc2cc(NC(=O)Nc3ccccc3)ccc2O[C@@H]1CN(C)C(=O)Nc1cccc2ccccc12	i
C[C@H](CO)N1C[C@H](C)[C@H](CN(C)Cc2ccncc2)Oc2ncc(C#Cc3ccc(F)cc3)cc2C1=O	i
C[C@H]1CN([C@@H](C)CO)S(=O)(=O)c2ccc(-c3cccc(C#N)c3)cc2O[C@@H]1CN(C)Cc1ccccn1	i
CCCCCCCCCn1c2c(c(=N)c3c1CCC3)CCC2	47
Cc1ccc(-c2ccc3c(c2)O[C@@H](CN(C)C(=O)NC(C)C)[C@H](C)CN([C@H](C)CO)S3(=O)=O)cc1	i
CCCC#Cc1ccc2c(c1)O[C@@H](CN(C)C(=O)CC)[C@@H](C)CN([C@@H](C)CO)S2(=O)=O	i
CCCN1C[C@H](C)[C@H](OC)CN(C)C(=O)c2ccc(NS(C)(=O)=O)cc2OC[C@H]1C	i
COc1ccc(C#Cc2ccc3c(c2)O[C@@H](CN(C)C(=O)CN2CCOCC2)[C@@H](C)CN([C@H](C)CO)S3(=O)=O)cc1	36
C[C@H]1CN([C@@H](C)CO)C(=O)c2cccc(NC(=O)C3CCCCC3)c2O[C@@H]1CN(C)Cc1ccc(C(F)(F)F)cc1	i
CNc1nc(NCCOc2ccccc2)c2sccc2n1	37
C/C=C/c1cnc2c(c1)C(=O)N([C@H](C)CO)C[C@@H](C)[C@H](CN(C)CC1CCOCC1)O2	i
CC(=O)C1=C(c2ccc(Br)cc2)C(=O)c2ccccc2C1=O	76
COc1ccccc1N(CC(=O)N1CCCCC1C)S(=O)(=O)c1ccc(Cl)cc1 (centres undefined)	i
C[C@@H]1CN([C@H](C)CO)C(=O)c2cc(-c3cccc(C#N)c3)cnc2O[C@@H]1CN(C)C(=O)C1CCCCC1	i
COCC(=O)N(C)C[C@@H]1Oc2ncc(C#Cc3ccncc3)cc2C(=O)N([C@@H](C)CO)C[C@H]1C	i
C[C@@H]1CN([C@@H](C)CO)C(=O)c2cc(C#CC3(O)CCCC3)cnc2O[C@H]1CN(C)S(=O)(=O)c1ccc(F)cc1	i
CCC(=O)N(C)C[C@H]1Oc2cc(C#C[C@H](C)O)ccc2S(=O)(=O)N([C@@H](C)CO)C[C@H]1C	i
C[C@@H]1CN([C@H](C)CO)C(=O)c2cc(-c3cccnc3)cnc2O[C@H]1CN(C)S(C)(=O)=O	i
CCCCCCOc1ccc(/C(C)=N/NC2=NCCN2)cc1	65
C[C@H]1CN([C@@H](C)CO)S(=O)(=O)c2ccc(-c3ccncc3)cc2O[C@@H]1CN(C)Cc1cncnc1	i
SMILES	miR-122 inh
C[C@@H]1CN([C@H](C)CO)C(=O)c2cc(-c3ccc(F)cc3)cnc2O[C@H]1CN(C)Cc1ccc(C(=O)O)cc1	i
CCC(=O)N(C)C[C@H]1Oc2ncc(C#Cc3ccc(OC)cc3)cc2C(=O)N([C@@H](C)CO)C[C@H]1C	i
CCC(=O)Nc1ccc2c(c1)OC[C@@H](C)N(C(=O)CN1CCOCC1)C[C@@H](C)[C@H](OC)CN(C)C2=O	i
C[C@@H]1CN([C@H](C)CO)C(=O)Cc2cc(NS(=O)(=O)c3ccc(Cl)cc3)ccc2O[C@@H]1CN(C)C(=O)Nc1ccc(C(F)(F)F)cc1	i
C[C@H](CO)N1C[C@H](C)[C@@H](CN(C)C(=O)c2ccncc2)Oc2ncc(/C=C/c3ccccc3)cc2C1=O	i
Cc1ccc(S(=O)(=O)Nc2ccc3c(c2)C(=O)N(C)[C@@H]2CC[C@H](CC(=O)NCCc4ccncc4)O[C@@H]2CO3)cc1	45
C[C@@H]1CN([C@H](C)CO)C(=O)c2cc(-c3cccc(C#N)c3)cnc2O[C@@H]1CN(C)C	i
COCC(=O)N(C)C[C@H]1Oc2cc(-c3ccccc3F)ccc2S(=O)(=O)N([C@@H](C)CO)C[C@H]1C	55
CCCNC(=O)N(C)C[C@@H]1Oc2ncc(C#C[C@@H](C)O)cc2C(=O)N([C@H](C)CO)C[C@@H]1C	i
C[C@H](CO)N1C[C@H](C)[C@H](CN(C)Cc2ccc(F)cc2)Oc2ncc(-c3cncnc3)cc2C1=O	i
C[C@@H]1CN([C@H](C)CO)S(=O)(=O)c2ccc(-c3cncnc3)cc2O[C@H]1CN(C)C(=O)Cc1cccnc1	i
CCS(=O)(=O)Nc1ccc2c(c1)C(=O)N(C)C[C@@H](OC)[C@@H](C)CN[C@@H](C)CO2	i
C[C@@H]1CN([C@@H](C)CO)S(=O)(=O)c2ccc(-c3cccc(C#N)c3)cc2O[C@@H]1CN(C)C(=O)Nc1ccccc1F	i
C[C@@H]1CN([C@H](C)CO)S(=O)(=O)c2ccc(-c3ccc(C#N)cc3)cc2O[C@H]1CN(C)C(=O)C1CC1	i
COc1ccccc1-c1ccc2c(c1)O[C@@H](CN(C)S(=O)(=O)c1ccc(F)cc1)[C@@H](C)CN([C@@H](C)CO)S2(=O)=O	36
C[C@H](O)C#Cc1ccc2c(c1)O[C@@H](CN(C)Cc1ccc(-c3ccccc3)cc1)[C@@H](C)CN([C@@H](C)CO)S2(=O)=O	38
C[C@@H]1CN([C@H](C)CO)C(=O)c2cc(-c3cncnc3)cnc2O[C@H]1CN(C)Cc1ccccc1	i
COCC#Cc1cnc2c(c1)C(=O)N([C@H](C)CO)C[C@@H](C)[C@@H](CN(C)C(=O)Cc1cccnc1)O2	i
Cc1cc2[nH]c3c4ccccc4nc(C)c3c2cc1C	72
COCC(=O)N(C)C[C@H]1Oc2cc(-c3cccc(F)c3)ccc2S(=O)(=O)N([C@H](C)CO)C[C@H]1C	i
COCC(=O)N(C)C[C@@H]1Oc2ncc(/C=C/c3ccccc3)cc2C(=O)N([C@H](C)CO)C[C@H]1C	i
COc1cccc(NC(=O)N(C)C[C@H]2Oc3ncc(C#Cc4ccccc4)cc3C(=O)N([C@@H](C)CO)C[C@@H]2C)c1	i
C[C@H](CO)N1C[C@H](C)[C@H](CN(C)Cc2cncnc2)Oc2cc(C#C[C@@H](C)O)ccc2S1(=O)=O	i
CCCNC(=O)N(C)C[C@H]1Oc2cc(-c3ccccc3)ccc2S(=O)(=O)N([C@@H](C)CO)C[C@@H]1C	i
C[C@H](CO)N1C[C@H](C)[C@@H](CN(C)C(=O)c2cccnc2)Oc2ncc(/C=C/c3ccccc3)cc2C1=O	i
C[C@@H]1CCCCO[C@@H](CN(C)CC2CCCCC2)[C@@H](C)CN([C@H](C)CO)C(=O)c2cc(NC(=O)CCC(F)(F)F)ccc2O1	i
C[C@H](O)C#Cc1ccc2c(c1)O[C@@H](CN(C)C)[C@@H](C)CN([C@@H](C)CO)S2(=O)=O	i
CO[C@@H]1CN(C)C(=O)c2cc(NC(=O)NC(C)C)ccc2OC[C@H](C)N(C(=O)NC(C)C)C[C@@H]1C	i
